# According to PubChem BioAssay (Tox21):
# The source made the active and inactive calls. Calls come from the whole dose curve; as a rule, active = well fitted curve in the direction sought with a large enough effect in the repeat runs; inconclusive = weak or mixed curves; inactive = flat fitted curve, though single readings scatter.
# Experiment: qHTS assay to test for compound auto fluorescence at 535 nm (green) in HEK293 cell free culture (AID 720682)
# Settings: cell-free medium, green autofluorescence 485/535 nm; series mostly up to 91.3 µM
# From the text: U.S. Tox21 Program National Center for Advancing Translational Sciences [NCATS] NIH Chemical Genomics Center [NCGC] U.S. Environmental Protection Agency [EPA] National Institutes of Environmental Health Sciences [NIEHS] National Toxicology Program [NTP] U.S. Food and Drug Administration [FDA] Tox21 Assay Overview: Compound auto fluorescence often interferes with screening of the compound library against various biological targets and signaling pathways. Some of these compounds may have fluorophoric properties. Such properties may interfere with the assay outputs resulting in false positives and/or negatives. To decrease such complications and ensure the compound activities are relevant in terms of biological response, the Tox21 10K compound library was screened for auto fluorescence. From the fluorophores used as reporter signals in our screening assays, the auto fluorescence equivalencies of compounds against three fluorophores have been evaluated: Triamterene, Fluorescein and Rose Bengal sodium for blue, green and red fluorescence, respectively. The fluorescence intensities were measured using Excitation/Emission wavelengths at 405/460nm, 485/535nm and 540/590nm for blue, green and red labels, respectively. This assay includes the green fluorescence data.
# Tox21 Assay Protocol Summary: 5 uL of culture medium (DMEM containing 10% FBS) per well was dispensed into black wall/clear bottom 1536-well plates using a Multidrop Combi Dispenser (ThermoFisher Scientific, Waltham, MA). After 23 nL compound or DMSO vehicle was transferred into assay plate by a pintool work station (Kalypsys, San Diego, CA), fluorescence intensities in the assay plates were measured by an Envision (PerkinElmer, Shelton, CT) plate reader using three labels for measuring blue, green and red fluorescence at […] 460, 535 and 590nm respectively.
row,Structure (SMILES),outcome
1,Cc1cc(=O)n(-c2ccccc2)n1C,inactive
2,NS(=O)(=O)c1cc(C(=O)O)c(NCc2ccco2)cc1Cl,inactive
3,O=C1CN(/N=C/c2ccc([N+](=O)[O-])o2)C(=O)N1,inactive
4,Cc1cc(=O)[nH]c(=S)[nH]1,inactive
5,O=C(O)C(=O)O,inactive
6,O=C(c1ccccc1)c1ccccc1,inactive
7,Cc1noc(NS(=O)(=O)c2ccc(N)cc2)c1C,inactive
8,O=S(=O)(O)c1ccc2cc(O)ccc2c1,inactive
9,O=C(C1CCCCC1)N1CC(=O)N2CCc3ccccc3C2C1 (stereo not given),inactive
10,NC(=O)c1cnccn1,inactive
11,CCCCC(CC)COC(=O)/C=C/c1ccc(OC)cc1 (stereo not given),inactive
12,Cc1ccc(C)c(OCCCC(C)(C)C(=O)O)c1,inactive
13,CCCC(CCC)C(=O)O,inactive
14,NC(=O)c1ccccc1O,inactive
15,Nc1ccn([C@H]2CC[C@@H](CO)O2)c(=O)n1,inactive
16,NC(=O)NC1NC(=O)NC1=O (stereo not given),inactive
17,O=C(O)CS,inactive
18,COc1ccc2[nH]cc(CCNC(C)=O)c2c1,inactive
19,Cc1cn([C@H]2C[C@H](N=[N+]=[N-])[C@@H](CO)O2)c(=O)[nH]c1=O,inactive
20,O=C(O)c1cccnc1,inactive

row,Structure (SMILES),outcome
1,CC(=O)OCC(COC(C)=O)OC(C)=O,inactive
2,O=NO,inactive
3,COc1c2occc2cc2ccc(=O)oc12,inactive
4,O=C1NC(=O)c2ccccc21,inactive
5,O=C(O)CCCCCCCC(=O)O,inactive
6,CC(O)CO (stereo not given),inactive
7,O=c1cc[nH]c(=S)[nH]1,inactive
8,O=C(O)CCC(=O)O,inactive
9,Nc1ccc(O)c(C(=O)O)c1,inactive
10,N=C(N)c1ccc(OCCCCCOc2ccc(C(=N)N)cc2)cc1,inactive
11,CNC[C@H](O)c1cccc(O)c1,inactive
12,CC(=O)Nc1nnc(S(N)(=O)=O)s1,inactive
13,C/C=C/c1ccc(OC)cc1,inactive
14,CCOc1ccc(NC(=O)CC(C)O)cc1 (stereo not given),inactive
15,c1ccc2[nH]ccc2c1,inactive
16,CC(C)[C@@H]1CC[C@@H](C)C[C@H]1O,inactive
17,O=S(=O)(O)NC1CCCCC1,inactive
18,CC1(C)[C@@H]2CC[C@@]1(C)C(=O)C2,inactive
19,Cn1cc[nH]c1=S,inactive
20,O=C(O)c1[nH]n(-c2ccc(S(=O)(=O)O)cc2)c(=O)c1N=Nc1ccc(S(=O)(=O)O)cc1,inactive
